Data from PubChem BioAssay (Tox21).
Results filed as inconclusive are left out. The source made the active and inactive calls. Unless noted, the call rests on the fitted dose curve; in most records, active means well fitted curve in the direction sought with a large enough effect in the repeat runs; inconclusive means weak or mixed curves; inactive means no such curve, though single readings can be large; an effect the other way counts as inactive or inconclusive.

Legend:
[1] = qHTS assay to identify small molecule agonists of the estrogen receptor alpha (ER-alpha) signaling pathway in the presence of an antagonist - cell viability counter screen (AID 1259386);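 further: series mostly up to about 92 µM; cells exposed to compounds for 22 h at 37 °C before the viability read; nearly all actives have a fitted effect of over 30% in size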
Summary of the method: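 The test measures whether compounds kill ER-alpha reporter cells (VM7Luc4E2) under antagonist co-treatment (ICI-182,780, 10.0nM). Fluorescence from CellTiter-Fluor is read after a 22hr exposure.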

[2] = molecular target: Progesterone receptor (Homo sapiens) (UniProt P06401); assay: qHTS assay to identify small molecule agonists of the progesterone receptor (PR) signaling pathway (AID 1346784; calls by dose curve; further: nearly all actives have a fitted effect of over 30% in size; further: potency means the concentration at half of the fitted maximal effect)
Summary of the method: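 The screen uses PR-UAS-bla HEK 293T cells in charcoal-stripped serum (2%). Compounds are applied for 16 hr at 37C after a 6 hr pre-incubation, and reporter activity is detected with a FRET beta-lactamase substrate after 2 hr at room temperature.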

[3] = qHTS assay to identify small molecule antagonists of the progesterone receptor (PR) signaling pathway - cell viability counter screen (AID 1346798); further: nearly all actives have a fitted effect of over 50% in size; further: potency means the concentration at half of the fitted maximal effect; on activity change, negative = cytotoxicity: series mostly up to about 92 µM
Summary of the method: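 Viability was determined by ATP-based luminescence (CellTiter-Glo) in PR-UAS-bla HEK293T cells cultured in 2% charcoal-stripped serum and incubated 16 hr with compounds under R5020 stimulation.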

[4] = qHTS assay to identify small molecule agonists of the progesterone receptor (PR) signaling pathway - cell viability counter screen (AID 1346799; calls by dose curve; further: nearly all actives have a fitted effect of over 45% in size; further: potency means the concentration at half of the fitted maximal effect)
Summary of the method: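 Viability was scored by ATP luminescence (CellTiter-Glo, 30 min, room temperature) in the same wells used for the reporter readout, after 16 hr compound exposure of PR-UAS-bla HEK293T cells.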

[5] = qHTS assay to identify small molecule antagonists of the TGF-beta/Smad signaling pathway - cell viability counter screen (AID 1346824); further: nearly all actives have a fitted effect of over 50% in size
Summary of the method: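 SBE-bla HEK 293T cells, incubated overnight, then compound plus 0.25 ng/mL TGF-beta1 (stock added) for 5 hr at 37 C. Viability was read in the same wells by CellTiter-Glo luminescence after 30 min at room temperature.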

[6] = qHTS assay to identify small molecule agonists of the TGF-beta/Smad signaling pathway - cell viability counter screen (AID 1346829); further: top concentration of the series differs between compounds; nearly all actives have a fitted effect of over 45% in size
Summary of the method: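 In parallel with the Smad reporter read, viability of HEK 293T cells stably carrying SBE-bla is quantified by ATP luminescence following 5 hr compound treatment.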

[7] = qHTS assay to identify small molecule agonists of the TGF-beta/Smad signaling pathway (AID 1346859; active means well fitted activation curve with a large enough effect in the signal ratio in the repeat runs, not every such curve was filed as active; the % refers to the signal ratio; further: series mostly up to about 77 µM)
Summary of the method: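 Dual-wavelength fluorescence (460/530 nm emission) quantified beta-lactamase expression under the Smad binding element in HEK 293T cells following 5 hr compound treatment at 37 C.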

[8] = molecular target: Thyrotropin-releasing hormone receptor (Homo sapiens) (UniProt P34981); assay: qHTS assay to identify small molecule antagonists of the thyrotropin-releasing hormone receptor (TRHR) signaling pathway (AID 1346877; active means well fitted inhibition curve with a large enough effect in the repeat runs, not every such curve was filed as active; further: series mostly up to about 51 µM)
Summary of the method: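 Overnight-plated (18 h, 37 °C) HEK293 cells expressing TRHR were dye-loaded 2 h, treated with compound, then stimulated with TRH at 1 nM final. Fluorescence intensity was captured every second for 3 min.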

[9] = molecular target: Progesterone receptor (Homo sapiens) (UniProt P06401); assay: qHTS assay to identify small molecule antagonists of the progesterone receptor (PR) signaling pathway (AID 1346795; active means well fitted inhibition curve with a large enough effect in the signal ratio in the repeat runs, not every such curve was filed as active; the % refers to the signal ratio; further: potency means the concentration at half of the fitted maximal effect)
Summary of the method: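 After 6 hr plating at 37C in 2% stripped-serum medium, PR-UAS-bla HEK293T cells got compounds, then 1 nM R5020. Sixteen hours later, LiveBLAzer substrate was applied for 2 hr at room temperature and fluorescence was recorded.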
On the % scale 0 is the no-effect control and ±100 the full control effect.

Sequence of Thyrotropin-releasing hormone receptor (Homo sapiens) (P34981 whole entry, looked up): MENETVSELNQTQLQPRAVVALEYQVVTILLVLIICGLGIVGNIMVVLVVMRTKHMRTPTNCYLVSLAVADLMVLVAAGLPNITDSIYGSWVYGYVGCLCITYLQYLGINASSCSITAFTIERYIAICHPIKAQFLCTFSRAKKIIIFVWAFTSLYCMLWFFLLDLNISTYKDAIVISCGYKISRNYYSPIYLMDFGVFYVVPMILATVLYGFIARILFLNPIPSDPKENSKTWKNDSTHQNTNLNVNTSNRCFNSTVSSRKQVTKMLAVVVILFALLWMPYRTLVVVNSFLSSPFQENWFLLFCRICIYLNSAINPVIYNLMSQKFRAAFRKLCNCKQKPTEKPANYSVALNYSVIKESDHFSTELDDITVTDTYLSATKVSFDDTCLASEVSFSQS
Sequence of Progesterone receptor (Homo sapiens) (P06401 whole entry, looked up): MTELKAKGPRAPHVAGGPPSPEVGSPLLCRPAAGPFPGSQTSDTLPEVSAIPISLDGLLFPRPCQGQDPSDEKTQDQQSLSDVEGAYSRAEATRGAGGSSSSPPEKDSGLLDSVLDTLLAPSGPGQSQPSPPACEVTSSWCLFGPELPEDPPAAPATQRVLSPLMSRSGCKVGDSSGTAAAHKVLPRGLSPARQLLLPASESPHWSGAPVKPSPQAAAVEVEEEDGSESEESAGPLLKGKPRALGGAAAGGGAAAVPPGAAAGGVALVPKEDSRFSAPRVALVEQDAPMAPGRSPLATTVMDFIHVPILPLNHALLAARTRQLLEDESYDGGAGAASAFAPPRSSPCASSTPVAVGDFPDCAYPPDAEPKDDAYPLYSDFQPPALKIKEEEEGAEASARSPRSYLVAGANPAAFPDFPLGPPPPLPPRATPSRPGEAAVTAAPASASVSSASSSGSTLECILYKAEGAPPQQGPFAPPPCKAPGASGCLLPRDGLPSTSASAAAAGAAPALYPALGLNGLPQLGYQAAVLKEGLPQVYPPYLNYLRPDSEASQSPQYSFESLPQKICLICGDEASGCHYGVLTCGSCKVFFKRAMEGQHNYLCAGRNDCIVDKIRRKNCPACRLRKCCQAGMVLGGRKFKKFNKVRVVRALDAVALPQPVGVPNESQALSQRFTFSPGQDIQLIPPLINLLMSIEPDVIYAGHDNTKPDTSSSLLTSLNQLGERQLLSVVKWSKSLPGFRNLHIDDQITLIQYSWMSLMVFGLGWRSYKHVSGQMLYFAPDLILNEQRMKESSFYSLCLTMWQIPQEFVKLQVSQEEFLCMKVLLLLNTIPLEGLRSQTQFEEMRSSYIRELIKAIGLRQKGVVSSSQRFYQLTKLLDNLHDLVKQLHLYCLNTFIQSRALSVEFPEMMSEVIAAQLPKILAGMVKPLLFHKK

Cc1nc2sccn2c(=O)c1CCN1CCC(=C(c2ccc(F)cc2)c2ccc(F)cc2)CC1
active: Potency [4] 29.8 µM
inactive: Potency [1] | Potency [2] | Potency [3] | outcome [5] | outcome [6]

CCCc1ccc(OC)cc1
inactive: Potency [1] | Potency [2] | Potency [3] | Potency [4] | outcome [5] | outcome [6] | outcome [7] | outcome [8]

Nc1nc(Cl)nc2c1ncn2[C@H]1C[C@H](O)[C@@H](CO)O1
inactive: Potency [1] | Potency [2] | Potency [9] | Potency [3] | Potency [4] | outcome [5] | outcome [6] | outcome [7] | outcome [8]

CC(CC(C#N)(c1ccccc1)C(C)C)N(C)C (stereo not given)
inactive: Potency [1] | Potency [2] | Potency [3] | Potency [4] | outcome [5] | outcome [6] | outcome [7]

COc1ccc(C(=O)c2ccc(C)cc2)c(O)c1
inactive: Potency [1] | Potency [2] | Potency [3] | outcome [6] | outcome [8]
active: Potency [9] 19.5 µM

O=C(C1CCCCC1)N1CC(=O)N2CCCc3ccccc3C2C1 (stereo not given)
inactive: Potency [1] | Potency [2] | Potency [3] | Potency [4] | outcome [5] | outcome [6] | outcome [8]

CC1=C(C)C(=O)C(C(CCCCCC(=O)O)c2ccccc2)=C(C)C1=O (stereo not given)
inactive: Potency [1] | Potency [2] | Potency [9] | Potency [3] | Potency [4] | outcome [5] | outcome [6] | outcome [8]

CC/C=C/CCO
inactive: Potency [1] | Potency [2] | outcome [5] | outcome [6] | outcome [7] | outcome [8]
active: Potency [3] 31.2 µM | Potency [4] 19.7 µM

C[C@]12CCC(=O)C=C1[C@@H]1C[C@@H]1[C@H]1[C@@H]3[C@@H]4C[C@@H]4[C@@]4(CCC(=O)O4)[C@@]3(C)CC[C@@H]12
inactive: Potency [1] | Potency [3] | outcome [5] | outcome [6] | outcome [8]

COc1cc(C)c(Cc2cnc(N)nc2N)cc1OC
inactive: Potency [1] | Potency [2] | Potency [9] | Potency [3] | outcome [5] | outcome [6] | outcome [7] | outcome [8]

Nc1ccccc1Nc1ccccc1
inactive: Potency [2] | Potency [4] | outcome [5] | outcome [6] | outcome [7] | outcome [8]

CCC(=O)O[C@@H]1C[C@H]2CC[C@]1(C)C2(C)C
inactive: Potency [1] | Potency [2] | Potency [9] | Potency [3] | Potency [4] | outcome [6] | outcome [7] | outcome [8]

CC(=O)Nc1cccc(N)c1
inactive: Potency [1] | Potency [2] | Potency [3] | Potency [4] | outcome [5] | outcome [6] | outcome [7] | outcome [8]

CO[C@@H]1[C@@H](O[C@@H]2O[C@H](C)[C@@H](O[C@H]3C[C@@](C)(O)[C@@H](O)[C@H](C)O3)[C@H](N(C)C)[C@H]2O)[C@@H](CC=O)C[C@@H](C)[C@@H](O[C@@H]2CC[C@H](N(C)C)[C@@H](C)O2)/C=C/C=C/C[C@@H](C)OC(=O)C[C@H]1OC(C)=O
inactive: Potency [1] | Potency [3] | outcome [5] | outcome [6] | outcome [7] | outcome [8]

c1ccc(-c2ccc(-c3ccccc3)cc2)cc1
inactive: activity change, negative = cytotoxicity [1] 0.383% [at 19 µM] | activity change, negative = cytotoxicity [3] 3.71% [at 18.9 µM] | activity change, negative = cytotoxicity [4] 0% [at 19 µM] | viability change, negative = cytotoxic [5] -15.2% [at 15.8 µM] | activity change, negative = cytotoxicity [6] -3.25% [at 15.8 µM] | activation [7] 0.211% [at 15.8 µM] | activity, negative = inhibition [8] -0.349% [at 10.5 µM]

CCOc1ccc(NC(C)=O)cc1N
inactive: Potency [1] | Potency [2] | Potency [4] | outcome [5] | outcome [6] | outcome [7]

CC[C@H](NC(C)C)[C@H](O)c1ccc(O)c2[nH]c(=O)ccc12
inactive: Potency [1] | Potency [2] | Potency [9] | Potency [3] | outcome [5] | outcome [6] | outcome [7] | outcome [8]

CCCc1nc(C)c2c(=O)[nH]c(-c3cc(S(=O)(=O)N4CCN(CC)CC4)ccc3OCC)nn12
inactive: Potency [1] | Potency [2] | Potency [9] | Potency [3] | outcome [5] | outcome [6] | outcome [7]

CCC(=O)O[C@]1(C(=O)COC)[C@@H](C)C[C@H]2[C@@H]3CCC4=CC(=O)C=C[C@]4(C)C3(F)[C@@H](O)C[C@@]21C (stereo not given in full)
inactive: Potency [1] | Potency [9] | Potency [3] | outcome [5] | outcome [6] | outcome [7]
active: Potency [2] 0.376 µM

Cc1ccc(NC(=O)c2ccc(CN3CCN(C)CC3)cc2)cc1Nc1nccc(-c2cccnc2)n1
inactive: Potency [3] | outcome [5] | outcome [6]

CCC(C(=O)O)c1ccc(N2Cc3ccccc3C2=O)cc1 (stereo not given)
inactive: Potency [1] | Potency [2] | Potency [3] | Potency [4] | outcome [5] | outcome [6] | outcome [8]

CCOCCn1c(N2CCCN(C)CC2)nc2ccccc21
inactive: Potency [1] | Potency [2] | Potency [3] | Potency [4] | outcome [5] | outcome [6] | outcome [7] | outcome [8]

O=C(O)c1cc(C(=O)O)c(C(=O)O)cc1C(=O)O
inactive: Potency [1] | Potency [2] | Potency [9] | Potency [3] | outcome [5] | outcome [6] | outcome [7]
